Data: PubChem BioAssay AID1645856 (Buhrlage Lab, Dana-Farber Cancer Institute and Novartis …, 2021)
Hit rate of the full screen: of about 47,000 compounds, about 510 (1.1%) were called active. This excerpt belongs to a sample that is enriched for actives. Unmarked numbers belong to inactive results. Cut-off read from the data, not from the text of the source: active = inhibition above about 30%; inactive = the rest.

molecular target: Ubiquitin carboxyl-terminal hydrolase 10 (Homo sapiens) (UniProt Q14694); experiment: blocks human USP10 ubiquitin-rhodamine cleavage (AID 1645856); conditions: purified USP10, Ub-rhodamine fluorescence, 60 min; at 20 µM; active compounds read high
Sequence (Q14694 whole entry, looked up): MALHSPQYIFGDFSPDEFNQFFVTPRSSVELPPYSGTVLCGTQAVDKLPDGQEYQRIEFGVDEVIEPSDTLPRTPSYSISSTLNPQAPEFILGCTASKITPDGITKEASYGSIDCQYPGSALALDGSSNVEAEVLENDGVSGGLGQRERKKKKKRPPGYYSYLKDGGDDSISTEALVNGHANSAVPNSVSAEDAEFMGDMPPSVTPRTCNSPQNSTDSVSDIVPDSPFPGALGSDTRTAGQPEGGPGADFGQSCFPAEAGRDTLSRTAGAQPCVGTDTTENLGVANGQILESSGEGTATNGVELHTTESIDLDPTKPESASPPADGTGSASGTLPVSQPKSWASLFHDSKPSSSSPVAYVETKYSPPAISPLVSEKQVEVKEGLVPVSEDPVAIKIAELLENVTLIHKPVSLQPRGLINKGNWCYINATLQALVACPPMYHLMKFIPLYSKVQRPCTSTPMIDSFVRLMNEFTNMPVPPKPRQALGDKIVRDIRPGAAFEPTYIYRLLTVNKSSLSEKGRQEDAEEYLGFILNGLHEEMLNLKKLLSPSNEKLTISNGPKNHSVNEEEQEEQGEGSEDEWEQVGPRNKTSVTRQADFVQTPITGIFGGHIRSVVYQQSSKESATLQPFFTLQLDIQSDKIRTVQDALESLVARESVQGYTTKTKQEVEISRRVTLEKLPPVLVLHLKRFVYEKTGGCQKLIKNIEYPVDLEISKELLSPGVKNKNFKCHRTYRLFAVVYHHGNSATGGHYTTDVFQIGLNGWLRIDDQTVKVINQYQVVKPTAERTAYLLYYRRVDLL

With `COc1ccc(C(=O)N(c2ccccn2)c2ccccn2)cc1OC` as the molecule, how does the inhibition read?
The inhibition was -0.245%.

Which inhibition does the source give for `O=C(NCc1cccnc1N1CCCCC1)c1nc2n(n1)-c1ccccc1S(=O)(=O)N2` here?
The inhibition was 17.3%.

Which inhibition does the source give for `Cc1ccc(C2N=C(N3CCCCC3)Nc3nc(C)cc(=O)n32)cc1` (stereo unspecified) here?
Its inhibition is -10.2%.

For `COc1ccc(N2CC(c3nnc(NC(=O)CCc4ccccc4)s3)CC2=O)cc1` (stereo unspecified), which inhibition is on record?
Its inhibition is 30.4% (active).

How did the inhibition turn out when `CNC(=O)C1CN(C(=O)c2ccccc2F)CC12CCCC2` (stereo unspecified) was run?
The inhibition was -0.0522%.

Which inhibition does the source give for `COc1cccc(O[C@@H]2C[C@@H](NC(=O)c3ncoc3C)[C@H](O)[C@H]2O)c1` here?
The inhibition was -1.35%.

`CS(=O)(=O)N1Cc2ccccc2OC2(CCCNC2)C1` (stereo unspecified) was tested. Which inhibition did it give?
The inhibition was -0.607%.

`CCN1C(=O)[C@H]2CN(CCOC)C[C@H]2C12CCN(C(=O)Nc1ccccc1)CC2` was tested. Which inhibition did it give?
The inhibition was 0.649%.

For `CN(C)c1nc(C2CCN(C(=O)c3ccccc3)CC2)cn2nccc12`, which inhibition is on record?
Its inhibition is -1.26%.

With `N#Cc1ccccc1Cn1c(=O)n(CCCC(=O)NCc2ccc(F)cc2)c(=O)c2ccccc21` as the molecule, how does the inhibition read?
Its inhibition is 34% (active).

Which inhibition does the source give for `CS(=O)(=O)c1ccc(-n2cc(-c3ccncn3)cn2)cc1` here?
The inhibition was -1.57%.

For `Cc1ccc(NC(=O)CCC(=O)N(c2ccccc2)c2ccccc2)cc1Cl`, which inhibition is on record?
Its inhibition is 11.4%.

With `O=C(c1ccccc1)c1ccc(NC2CCCc3ccccc32)c([N+](=O)[O-])c1` (stereo unspecified) as the molecule, how does the inhibition read?
The inhibition was -3.29%.

Which inhibition does the source give for `COc1ccc(C(O)Cc2nc3ccccc3n2Cc2ccc(Cl)cc2)cc1` (stereo unspecified) here?
The inhibition was 1.15%.

How did the inhibition turn out when `Cc1cc2nc(N3CCOCC3)n(CC(=O)Nc3ccccc3F)c(=O)c2n1C` was run?
Its inhibition is -1.21%.

With `CC1CCN(C(=O)C2CCN(C(=O)c3ccc4c(c3)nnn4C3CCCC3)CC2)CC1` as the molecule, how does the inhibition read?
Its inhibition is -0.291%.

With `Cc1c(-c2nnc(-c3ccccn3)o2)nnn1-c1ccccc1Cl` as the molecule, how does the inhibition read?
The inhibition was 1.56%.

`O=C(Cn1cc(S(=O)(=O)N2CCOCC2)ccc1=O)Nc1ccc(F)c(F)c1` was tested. Which inhibition did it give?
The inhibition was 2.08%.

Which inhibition does the source give for `c1ccc(-c2ccc(NCc3ccc4c(c3)OCO4)nn2)cc1` here?
Its inhibition is 3.9%.

For `O=C(COC(=O)C(Cc1c[nH]c2ccccc12)NC(=O)c1ccccc1Cl)c1ccccc1F` (stereo unspecified), which inhibition is on record?
The inhibition was 6.57%.

Which inhibition does the source give for `CC(NC(=O)c1nc2n(n1)-c1ccccc1S(=O)(=O)N2)c1cc2ccccc2o1` (stereo unspecified) here?
The inhibition was 36.5% (active).

How did the inhibition turn out when `Cc1noc(C)c1COc1cccc(C(=O)NC(C)c2cc3ccccc3o2)c1` (stereo unspecified) was run?
Its inhibition is -0.528%.

`COC(=O)c1ccccc1NC(=O)c1cnc2ccccn2c1=O` was tested. Which inhibition did it give?
The inhibition was 0.362%.

How did the inhibition turn out when `CCOc1ccccc1NC(=O)Cc1cccs1` was run?
The inhibition was 1.12%.

Which inhibition does the source give for `C=C1CCC2[C@](C)(CCC[C@]2(C)C(=O)OC)[C@H]1CCc1ccoc1C[N+](C)(C)Cc1ccccc1` (stereo partly specified) here?
The inhibition was -1.66%.

For `O=C(NC1CCCC1)c1cc(-c2cccnc2)n(-c2ccc(F)cc2)n1`, which inhibition is on record?
The inhibition was 1.77%.

`CCOc1cccc(C2CC(=O)Nc3c2c(C)nn3-c2nncc(-c3ccc(F)cc3)n2)c1` (stereo unspecified) was tested. Which inhibition did it give?
Its inhibition is 4.17%.

`Cn1c(C2CCN(C(=O)Nc3ccc4c(c3)CCC4)C2)nc2cccnc21` (stereo unspecified) was tested. Which inhibition did it give?
Its inhibition is -0.116%.

How did the inhibition turn out when `CC(C)CN1C[C@@]23CN(C(=O)NCCc4ccc(F)cc4)C[C@@H](C[C@@H]2S1(=O)=O)O3` was run?
Its inhibition is 3.62%.

For `CN(c1ccc(F)cc1)c1ccc2ccc(C(=O)N3CCCC(O)C3)cn12` (stereo unspecified), which inhibition is on record?
Its inhibition is -11.2%.

With `CC(CN1CCOCC1)OC(=O)c1ccc(C(C)(C)C)cc1` (stereo unspecified) as the molecule, how does the inhibition read?
Its inhibition is 0.0972%.

For `Cc1nn(-c2ccc(F)cc2)c(C)c1S(=O)(=O)NC1CC1`, which inhibition is on record?
The inhibition was -2.46%.

With `COc1ccc(C2CC(=O)c3cnc(NCC4CCCO4)nc3C2)cc1` (stereo unspecified) as the molecule, how does the inhibition read?
Its inhibition is -0.196%.

How did the inhibition turn out when `Cn1c2c(c(=O)n(C)c1=O)[C@@H]1c3c(ccc4ccccc34)OC[C@@H]1CO2` was run?
Its inhibition is -4.17%.

For `CC1(C)Cc2c(c(-c3ccco3)nc3sc4c(SCCCc5ccccc5)ncnc4c23)CO1`, which inhibition is on record?
The inhibition was 58.4% (active).

How did the inhibition turn out when `CSc1ncnc2c1sc1nc(-c3ccccc3)c3c(c12)CC(C)(C)OC3` was run?
The inhibition was 0.0174%.

Which inhibition does the source give for `O=C(NCC1CCCO1)c1ccccc1N1C(=O)[C@@H]2Cc3c([nH]c4ccccc34)C(c3cccc(Cl)c3)N2C1=O` (stereo partly specified) here?
Its inhibition is -2.66%.

With `COc1ccc(NC(=O)CSc2cn(CC(=O)N3CCCC3)c3ccccc23)cc1` as the molecule, how does the inhibition read?
Its inhibition is 1.6%.

For `CC(=O)Nc1sc2c(c1C(c1cccc(F)c1)N1CCN(CCO)CC1)CCCC2` (stereo unspecified), which inhibition is on record?
Its inhibition is -5.42%.

Which inhibition does the source give for `Cc1ccc(C(=O)Nc2nc3c(s2)CCC3C(=O)NCc2ccncc2)cc1` (stereo unspecified) here?
Its inhibition is -7.71%.

Which inhibition does the source give for `Cc1ccc(CNC(=O)CC(c2ccccc2)c2ccccc2)cc1` here?
Its inhibition is 9.59%.

For `COc1ccc(NS(=O)(=O)c2cc(NC(=O)CC(=O)c3ccc([N+](=O)[O-])cc3)ccc2C)cc1`, which inhibition is on record?
The inhibition was 43.8% (active).

With `CCc1nc2cc(N3CCC(C(=O)N4CCN(CC)CC4)CC3)cnc2nc1CC` as the molecule, how does the inhibition read?
Its inhibition is -3.73%.

`CCCc1nc(-c2c(C)cc(C)nc2NC(=O)C2CCCCC2)no1` was tested. Which inhibition did it give?
The inhibition was -4.35%.

Which inhibition does the source give for `O=C(NCc1ccc2c(c1)OCO2)c1cn(-c2cccc(Cl)c2)nn1` here?
The inhibition was 28.3%.

How did the inhibition turn out when `COc1cc(-c2nc(CC(=O)NCCc3c[nH]c4ccc(F)cc34)cs2)cc(OC)c1OC` was run?
Its inhibition is -1.95%.

How did the inhibition turn out when `O=C(Nc1cccc(Cl)c1)N(Cc1ccccc1)CC1CC=CCC1` (stereo unspecified) was run?
The inhibition was 16.3%.

For `Cc1noc(-c2cccn(Cc3cc(F)ccc3F)c2=O)n1`, which inhibition is on record?
Its inhibition is 1.28%.

For `COC(=O)COc1cccc2c(=O)n(CC(=O)N3CCc4ccccc43)ccc12`, which inhibition is on record?
Its inhibition is 2.69%.

`CO[C@@H](/C(C)=C/C=C/C(C)=C/c1coc(C)n1)[C@@H](C)[C@@H]1C[C@H](O)[C@@]2(C)O[C@@H]2/C=C/[C@@H](C)[C@H](O)C[C@H](CC(=O)O)C/C=C/C(=O)O1` was tested. Which inhibition did it give?
Its inhibition is -8.33%.

How did the inhibition turn out when `Cc1cc(F)ccc1NC(=O)c1cc(C2CC2)n2nccc2n1` was run?
The inhibition was -3.56%.

Which inhibition does the source give for `COc1ccc(-c2noc(-c3ccc(N(C)Cc4ccco4)nn3)n2)cc1` here?
Its inhibition is 0.989%.

`Cn1c(=O)n(C2CCN(C(=O)Cc3ccccc3)C2)c2ncncc21` (stereo unspecified) was tested. Which inhibition did it give?
The inhibition was 0.307%.

For `Oc1cccc2nc3c(O)cccc3nc12`, which inhibition is on record?
The inhibition was 41.5% (active).

With `Cc1cc(C(=O)N2CCCCC2c2nncn2CC2CC2)nn1C` (stereo unspecified) as the molecule, how does the inhibition read?
The inhibition was 1.03%.

How did the inhibition turn out when `N#Cc1ccc(NC(=O)Nc2cccn(Cc3ccccc3F)c2=O)cc1` was run?
Its inhibition is 42.6% (active).
